{
  "source": "paper PMC4336329",
  "about": "(PLoS ONE, 2015)",
  "note": "The campaign covered roughly 310,000 compounds. About 14,000 (4.5%) showed an effect of 50% or more. Effects have a minus sign here. Shown is part of a subset that was picked to be rich in strong results.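 Also: peak tail current of the secondary pulse compared with the same well before compound.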",
  "data": [
    {"target": "human ether-à-go-go-related gene (hERG) potassium channel (human, UniProt Q12809)", "sequence (Q12809 whole entry, looked up)": "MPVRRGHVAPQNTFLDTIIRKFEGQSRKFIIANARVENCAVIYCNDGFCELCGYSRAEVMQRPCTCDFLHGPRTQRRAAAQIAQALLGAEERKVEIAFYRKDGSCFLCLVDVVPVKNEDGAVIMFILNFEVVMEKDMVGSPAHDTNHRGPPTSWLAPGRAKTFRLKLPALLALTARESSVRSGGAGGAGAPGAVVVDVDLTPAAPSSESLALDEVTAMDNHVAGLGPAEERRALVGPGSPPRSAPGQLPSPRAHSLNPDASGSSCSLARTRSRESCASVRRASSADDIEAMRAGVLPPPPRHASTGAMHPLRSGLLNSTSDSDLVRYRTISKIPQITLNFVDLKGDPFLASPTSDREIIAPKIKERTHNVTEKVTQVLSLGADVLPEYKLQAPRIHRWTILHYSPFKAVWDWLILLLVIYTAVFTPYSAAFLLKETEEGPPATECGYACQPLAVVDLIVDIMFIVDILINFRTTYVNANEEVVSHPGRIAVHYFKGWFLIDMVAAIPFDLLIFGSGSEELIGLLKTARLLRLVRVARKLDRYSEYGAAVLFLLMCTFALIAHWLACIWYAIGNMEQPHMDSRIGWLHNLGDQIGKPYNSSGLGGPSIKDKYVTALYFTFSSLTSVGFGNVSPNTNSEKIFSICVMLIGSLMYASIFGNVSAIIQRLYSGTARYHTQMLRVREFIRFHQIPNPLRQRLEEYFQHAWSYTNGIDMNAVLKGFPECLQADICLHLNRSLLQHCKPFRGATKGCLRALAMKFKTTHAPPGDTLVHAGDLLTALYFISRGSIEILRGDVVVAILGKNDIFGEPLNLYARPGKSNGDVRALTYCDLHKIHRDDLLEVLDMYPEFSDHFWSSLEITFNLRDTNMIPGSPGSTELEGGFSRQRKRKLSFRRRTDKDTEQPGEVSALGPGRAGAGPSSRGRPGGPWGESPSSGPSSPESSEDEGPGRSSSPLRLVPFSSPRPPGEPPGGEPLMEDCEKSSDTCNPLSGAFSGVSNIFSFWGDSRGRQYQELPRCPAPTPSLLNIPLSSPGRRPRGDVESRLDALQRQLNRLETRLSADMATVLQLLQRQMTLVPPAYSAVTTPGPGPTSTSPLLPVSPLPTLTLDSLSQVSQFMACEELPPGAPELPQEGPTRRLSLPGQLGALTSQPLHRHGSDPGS", "experiment": "primary screen, population patch clamp on CHO cells stably expressing hERG; higher = less effect of the substance", "units": {"hERG current change (%, negative = inhibition) at 10uM": "%"}, "values": [
      {"molecule": "CCOCCCNC(=O)c1ccc2nc(-c3ccc(OC)c(OC)c3)c(-c3ccc(OC)c(OC)c3)nc2c1", "hERG current change (%, negative = inhibition) at 10uM": 6.99},
      {"molecule": "O=C(NCC(=O)N(c1ccc(F)cc1)C(C(=O)NC1CCCC1)c1cccnc1)c1cccs1", "note": "(centres unmarked)", "hERG current change (%, negative = inhibition) at 10uM": 7.21},
      {"molecule": "CC(C)CCN1CCN(CC#Cc2ccccc2)CC1CCO", "note": "(centres unmarked)", "hERG current change (%, negative = inhibition) at 10uM": -49.9},
      {"molecule": "CCN(CC)S(=O)(=O)c1cccc(C(=O)NCCCN2CCOCC2)c1", "hERG current change (%, negative = inhibition) at 10uM": 9.9},
      {"molecule": "CC1Cc2ccccc2N1C(=O)COC(=O)Cc1ccc(F)cc1", "note": "(centres unmarked)", "hERG current change (%, negative = inhibition) at 10uM": -13.9},
      {"molecule": "O=C(O)c1ccccc1OCc1ccccc1Cl", "hERG current change (%, negative = inhibition) at 10uM": 6.55},
      {"molecule": "CC(=O)c1cccc(Nc2c3c(nc4ccccc24)CCC3)c1.Cl", "hERG current change (%, negative = inhibition) at 10uM": -68.8},
      {"molecule": "Cc1cc(C(=O)Nc2ccc(Nc3ccccc3)cc2)ccc1[N+](=O)[O-]", "hERG current change (%, negative = inhibition) at 10uM": 17.3},
      {"molecule": "Cc1ccccc1-[n+]1c(-c2ccccc2)cc(-c2ccccc2)cc1-c1ccccc1.[O-][Cl+3]([O-])([O-])[O-]", "hERG current change (%, negative = inhibition) at 10uM": -76.3},
      {"molecule": "CCOC(=O)C1CCCN(S(=O)(=O)c2ccc3c4c2CC(=O)N4CC(C)S3)C1", "note": "(centres unmarked)", "hERG current change (%, negative = inhibition) at 10uM": -0.356},
      {"molecule": "CN1CCN(c2ccc(S(=O)(=O)N3CCCCC3)cc2NC(=O)/C=C/c2ccc(Cl)c([N+](=O)[O-])c2)CC1", "hERG current change (%, negative = inhibition) at 10uM": -17.4},
      {"molecule": "COc1ccc2c(=O)c3c(=O)n(Cc4ccco4)c(-c4ccccc4)nc3oc2c1", "hERG current change (%, negative = inhibition) at 10uM": -32.2},
      {"molecule": "CCOc1ccc(OCC(=O)Nc2ccc(S(N)(=O)=O)cc2)cc1", "hERG current change (%, negative = inhibition) at 10uM": -7.32},
      {"molecule": "O=C(Cc1ccc(Br)cc1)NC1CCN(Cc2ccccc2)CC1", "hERG current change (%, negative = inhibition) at 10uM": -56},
      {"molecule": "CC(=O)c1ccc(OCC(O)CN2CC(C)OC(C)C2)cc1.Cl", "note": "(centres unmarked)", "hERG current change (%, negative = inhibition) at 10uM": 8.19},
      {"molecule": "O=C(NCCOc1ccccc1)c1ccccc1SCC(=O)N1CCCC1", "hERG current change (%, negative = inhibition) at 10uM": 14.9},
      {"molecule": "COc1ccc(CN2CCNC(=O)C2CC(=O)NCc2cn[nH]c2-c2ccccc2)c(F)c1", "note": "(centres unmarked)", "hERG current change (%, negative = inhibition) at 10uM": -1.07},
      {"molecule": "Cc1ccccc1NC1=NS(=O)(=O)c2ccccc21", "hERG current change (%, negative = inhibition) at 10uM": 4.25},
      {"molecule": "COc1ccc(NC(=O)COC(=O)c2n[nH]c3ccccc23)c(OC)c1", "hERG current change (%, negative = inhibition) at 10uM": -4.2},
      {"molecule": "Cc1ccc(NC(=O)Cn2c(=O)n(Cc3ccco3)c(=N)c3c4c(sc32)COC(C)(C)C4)cc1", "hERG current change (%, negative = inhibition) at 10uM": -7.76},
      {"molecule": "CCOc1ccc(C(C(=O)Nc2ccc(F)cc2)N(C(=O)Cn2nnc3ccccc32)C2CC2)cc1", "note": "(centres unmarked)", "hERG current change (%, negative = inhibition) at 10uM": -50.3},
      {"molecule": "CCO[C@@H]1OC(C(=O)O)=C[C@H](C)[C@H]1CCCO", "hERG current change (%, negative = inhibition) at 10uM": 20.7},
      {"molecule": "CCOc1ccc(Nc2nc(N)nc(CCl)n2)cc1", "hERG current change (%, negative = inhibition) at 10uM": -8.2},
      {"molecule": "O=C(Nc1nc2ccccc2[nH]1)c1cccc(Cl)c1", "hERG current change (%, negative = inhibition) at 10uM": 17.5},
      {"molecule": "Cc1ccc(C(=O)N2CCC(C)CC2)cc1S(=O)(=O)N1CCCCC1", "hERG current change (%, negative = inhibition) at 10uM": -10.2},
      {"molecule": "COC(=O)c1sccc1-n1cc(C#N)c(=O)n(C)c1=O", "hERG current change (%, negative = inhibition) at 10uM": 17.9},
      {"molecule": "CCOC(=O)C1CCN(S(=O)(=O)c2ccc3c4c(cccc24)C(=O)N3)CC1", "hERG current change (%, negative = inhibition) at 10uM": -54.6},
      {"molecule": "Cc1cccc(NC(=O)c2oc3c(c2C)C(=O)CC(C)(C)C3)n1", "hERG current change (%, negative = inhibition) at 10uM": -14.9},
      {"molecule": "O=C(c1ccco1)N1CCN(CC(O)COc2ccc(Br)cc2)CC1", "note": "(centres unmarked)", "hERG current change (%, negative = inhibition) at 10uM": -72.6},
      {"molecule": "CCOC(=O)C1(CC2CCCCO2)CCN(Cc2nc3ccccc3[nH]2)CC1", "note": "(centres unmarked)", "hERG current change (%, negative = inhibition) at 10uM": -19.5},
      {"molecule": "O=C(NCc1nc2ccccc2[nH]1)c1ccc([N+](=O)[O-])cc1", "hERG current change (%, negative = inhibition) at 10uM": -38.5},
      {"molecule": "COc1ccccc1C(CNC(=O)c1cccc(S(=O)(=O)Nc2ccc(C)cc2)c1)N1CCCC1", "note": "(centres unmarked)", "hERG current change (%, negative = inhibition) at 10uM": -29.8},
      {"molecule": "COc1ccc(S(=O)(=O)N2CCN(C/C=C/c3ccccc3)CC2)cc1F", "hERG current change (%, negative = inhibition) at 10uM": -30.1},
      {"molecule": "Cc1ccc(NC(=O)C2CCCN2C(=O)c2cccs2)c(C)c1", "note": "(centres unmarked)", "hERG current change (%, negative = inhibition) at 10uM": 12.7},
      {"molecule": "CS(=O)(=O)c1ccc2nc(NC(=O)c3ccc(Cn4cc(Br)cn4)o3)sc2c1", "hERG current change (%, negative = inhibition) at 10uM": -27.1},
      {"molecule": "CCc1cc(=O)oc2c(CN3CCN(C)CC3)c(O)ccc12", "hERG current change (%, negative = inhibition) at 10uM": 8.25},
      {"molecule": "Cc1cc(C(=O)NC2CCCc3ccccc32)ccc1[N+](=O)[O-]", "note": "(centres unmarked)", "hERG current change (%, negative = inhibition) at 10uM": 9.18},
      {"molecule": "C/C(=N/NC(=O)CN1CCN(Cc2ccccc2Cl)CC1)c1ccncc1", "hERG current change (%, negative = inhibition) at 10uM": -65.4},
      {"molecule": "CCOC(=O)CSc1nc(N)nc(C)c1Cl", "hERG current change (%, negative = inhibition) at 10uM": 13.4},
      {"molecule": "CC(C)(C)C(=O)NC(Nc1cccc2cccnc12)C(Cl)(Cl)Cl", "note": "(centres unmarked)", "hERG current change (%, negative = inhibition) at 10uM": -1.6},
      {"molecule": "CC(NC(=O)Nc1ccc(Cl)cc1)C1CCCO1", "note": "(centres unmarked)", "hERG current change (%, negative = inhibition) at 10uM": 7.05},
      {"molecule": "CCOC(=O)Nc1ccc(C(=O)/C=C/c2ccccc2)cc1", "hERG current change (%, negative = inhibition) at 10uM": -7.78},
      {"molecule": "CN(C(=O)CC1C(=O)NCCN1Cc1cccc(F)c1F)C1CC(C)(C)NC(C)(C)C1", "note": "(centres unmarked)", "hERG current change (%, negative = inhibition) at 10uM": 26.1},
      {"molecule": "O=C(N/N=C/c1cccc2ccccc12)c1ccccc1Cl", "hERG current change (%, negative = inhibition) at 10uM": 8.63},
      {"molecule": "CC(C)[C@H](NC(=O)OCc1ccccc1)C(=O)OCc1cc(=O)oc2cc(O)ccc12", "hERG current change (%, negative = inhibition) at 10uM": -46.7},
      {"molecule": "O=C(c1cnn2ccccc12)N(Cc1ccco1)C1CCCC1", "hERG current change (%, negative = inhibition) at 10uM": 4.7},
      {"molecule": "O=C(NCCCN1CCCCCC1)C1CC(=O)N(C2CCCC2)C1", "note": "(centres unmarked)", "hERG current change (%, negative = inhibition) at 10uM": 5.99},
      {"molecule": "COc1ccc(-c2[nH]ncc2CN2CCCC(C(=O)c3ccc(OC)cc3OC)C2)cc1", "note": "(centres unmarked)", "hERG current change (%, negative = inhibition) at 10uM": -65},
      {"molecule": "CCCS(=O)(=O)Nc1cccc(-c2cn3c(n2)SCC3)c1", "hERG current change (%, negative = inhibition) at 10uM": -14.1},
      {"molecule": "COc1ccc(-c2[nH]ncc2CN2CCCC(C(=O)c3cccc(OC)c3)C2)cc1", "note": "(centres unmarked)", "hERG current change (%, negative = inhibition) at 10uM": -67.3},
      {"molecule": "CCCCN(CCCC)CCCNC(=O)CN1C(=O)COc2ccc(S(=O)(=O)N3CCC(C)CC3)cc21", "hERG current change (%, negative = inhibition) at 10uM": -74.8},
      {"molecule": "Cc1cccc(C)c1NC(=O)CN(C)C(=O)C1CCN(c2ncnc3sc(C)c(C)c23)CC1", "hERG current change (%, negative = inhibition) at 10uM": -46.7},
      {"molecule": "Br.CCCCCCN1Cc2ccccc2C1", "hERG current change (%, negative = inhibition) at 10uM": -39.3}
    ]}
  ]
}
